The values that follow come from the supplement of paper PMC10600219.

Structures are written as SMILES. Where a name gives a salt, the structure may show the parent alone. The full ranking holds about 2,800 compounds; the median of “cell viability relative to vehicle” is about 0.98, and the lowest 2% start at about 0.45. Shown is part of a subset that was picked to be rich in the lowest values.

This experiment concerns NCI-H2228 alectinib-DTP. As to the kind of experiment: cell viability relative to vehicle (fraction of vehicle); NCI-H2228 is an ALK-positive lung cancer line and DTP means drug-tolerant persister; higher = less growth inhibition. Conditions: 100 nM; treatment time 6 days. Summed up:
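The 3114-agent TargetMol anti-cancer compound library was tested at 100 nM for 6 days on parental NCI-H2228 cells and on persister cells derived with 1000 nM of a targeted drug for 13 days. ATP readout by the CellTiter-Glo 3D Cell Viability Assay gave cell viability relative to DMSO vehicle-treated cells.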
`CC(C)=CCC[C@](C)(O[C@@H]1O[C@H](CO)[C@@H](O)[C@H](O)[C@H]1O)[C@H]1CC[C@]2(C)[C@@H]1[C@H](O)C[C@@H]1[C@@]3(C)CC[C@H](O)C(C)(C)[C@@H]3[C@@H](O[C@@H]3O[C@H](CO)[C@@H](O)[C@H](O)[C@H]3O[C@@H]3O[C@@H](C)[C@H](O)[C@@H](O)[C@H]3O)C[C@]12C` [Ginsenoside Re] registered a cell viability of 0.852. Turning to `C[C@H]1CNC(=O)c2cnn3ccc(nc23)N[C@H](C)c2cc(F)ccc2O1`, the cell viability stood at 0.904.

Take `NC(=O)c1nc(-c2c(F)cccc2Cl)oc1Nc1ccc(C(=O)N2CCOCC2)cc1`: the cell viability is 0.929.

`C=C(C)[C@@H]1CC[C@]2(C(=O)O)CC[C@]3(C)[C@H](CC[C@@H]4[C@@]5(C)CCC(=O)C(C)(C)[C@@H]5CC[C@]43C)[C@@H]12` [Betulonic acid] came in with a cell viability of 1.08. The value for `O=C(Nc1ccc(C(O)(C(F)(F)F)C(F)(F)F)cc1)c1ccc(C(F)(F)F)cc1` was 0.963; that for `Clc1ccc(NN=C(c2ccccc2)c2ccccn2)nc1` was 0.74. The value for `NNC(=O)c1ccccn1` [2-Picolinyl hydrazide] was 1.02; that for `CN(C)C(=S)NN=C(c1ccccn1)c1ccccn1` was 0.45.

`CC1=C(C(=O)Nc2ccc3[nH]ncc3c2)C(c2ccc(F)cc2)NC(=O)N1` (stereo not given) registered a cell viability of 1.09. As to `CN1CCN(c2ccc(-c3ccncc3-c3cc(F)c(O)c(F)c3)cc2)CC1`, the cell viability came out at 1.11. `COc1ccc(CNc2nc(N3CCC[C@H]3CO)ncc2C(=O)NCc2ncccn2)cc1Cl` [Avanafil] returned a cell viability of 0.984. Regarding `CCc1cnn2c(NCc3ccc[n+]([O-])c3)cc(N3CCCC[C@H]3CCO)nc12` [Dinaciclib], the cell viability was determined as 0.17. The value for `COc1cc2c3cc1Oc1c(OC)c(OC)cc4c1[C@@H](Cc1ccc(O)c(c1)Oc1ccc(cc1)C[C@@H]3N(C)CC2)N(C)CC4` [Berbamine] was 1.09. The value for `CC(=O)Oc1cc(C)c(OC(C)=O)c2ccccc12` [Menadiol Diacetate] was 1.11; that for `COc1ccc(/C(C#N)=C/c2ccc(N3CCC(O)CC3)s2)cc1OC` was 0.953. Consider `CN(C)C/C=C/C(=O)Nc1ccc(C(=O)N2CCC[C@@H](Nc3ncc(Cl)c(-c4c[nH]c5ccccc45)n3)C2)cc1`, for which the cell viability was found to be 0.437. The molecule `COc1cc(N2CCC(N3CCN(C)CC3)CC2)ccc1Nc1ncc(Cl)c(-c2c[nH]c3ccccc23)n1` showed a cell viability of 0.893.

Molecule `CCOc1cc2ncc(C#N)c(Nc3ccc(F)c(Cl)c3)c2cc1NC(=O)/C=C/CN(C)C` [Pelitinib] came in with a cell viability of 0.507.

Take `Cc1cc(NC(=O)c2cccc(NC(=O)/C=C/CN(C)C)c2)ccc1Nc1nccc(-c2cccnc2)n1`: the cell viability was found to be 0.841. The value for `Cc1cc(C(=O)Nc2nc3cccc(Cl)c3n2[C@@H]2CCCCN(C(=O)/C=C/CN(C)C)C2)ccn1` [Nazartinib] was 0.907; that for `CN(C)C/C=C/C(=O)Nc1ccc(C(=O)Nc2cccc(Nc3ncc(Cl)c(-c4c[nH]c5ccccc45)n3)c2)cc1` was 0.346; that for `COc1ccc(C(c2c[nH]c3ccccc23)c2c[nH]c3ccccc23)cc1` was 1.04.

The molecule `CC1(C)CC[C@]2(C(=O)O)CC[C@]3(C)C(=CC[C@@H]4[C@@]5(C)C[C@@H](O)[C@H](O)C(C)(C)[C@@H]5CC[C@]43C)[C@@H]2C1` [Maslinic acid] registered a cell viability of 0.962. The value for `CC(=O)c1ccc(NC2=C(Cl)C(=O)c3ccccc3C2=O)cc1` was 0.908; that for `COC(=O)c1cc(O)c(O)c(O)c1` [Methyl gallate] was 1.07. `OC1CCC(Oc2cccc3cnc(Nc4ccc5nc[nH]c5c4)nc23)CC1` (stereo not given) had a cell viability of 1.02. In the case of `Cc1nn(C)cc1-c1nc2c(N3CCN(Cc4ccc(Cl)cc4)CC3)c(Cl)cnc2[nH]1`, the cell viability was found to be 0.998. The value for `CCCCC/C=C\C/C=C\CCCCCCCC(=O)O` [Linoleic acid] was 0.87. The value for `Cc1c(C)c(NCC(=O)N(C)C2CCN(Cc3ccc(C(N)=O)cc3)CC2)c(C)c(C)c1N` was 0.837; that for `CCNC(=O)c1noc(-c2cc(C(C)C)c(O)cc2O)c1-c1ccc(CN2CCOCC2)cc1` [Luminespib] was 0.48; that for `COCCN1CCN(Cc2ccc(-c3n[nH]c4c3C(=O)c3c(NC(=O)NN5CCOCC5)cccc3-4)cc2)CC1` was 0.3. The value for `O=C(Nc1ccc(CN2CCOCC2)cc1)c1ccc(-c2cccc(Cl)c2)o1` was 0.816; that for `CONC(=O)Nc1ccc(-c2sc3c(c2CN(C)C)c(=O)n(-c2ccc(OC)nn2)c(=O)n3Cc2c(F)cccc2F)cc1` [Relugolix] was 1.12; that for `COc1ccc(S(=O)(=O)/N=C2\C=CC=C\C2=C/C=C2C=CN(O)C=C2)cc1` was 0.935. With `COC(=O)c1c2c(c3ccccc3c1O)OC(C)(C)C=C2` [Mollugin], the cell viability was 1.05. In turn, `Cc1c(O)c(C)c2c(c1O)C(=O)C[C@@H](c1ccc(O)cc1)O2` [Farrerol] came in with a cell viability of 0.874. The value for `Cc1nc(Nc2ncc(C(=O)Nc3c(C)cccc3Cl)s2)cc(N2CCN(CCO)CC2)n1` [Dasatinib monohydrate] was 0.489; that for `Cc1nc(Nc2ncc(C(=O)Nc3c(C)cccc3Cl)s2)cc(N2CCN(CCO)CC2)n1` [Dasatinib] was 0.348. The value for `Cc1cc(Nc2cc(N3CCN(C)CC3)nc(Sc3ccc(NC(=O)C4CC4)cc3)n2)n[nH]1` [Tozasertib] was 0.762.

On to `CN1CCN(CCCNc2ncc(Cl)c(-c3cc4c(C(=O)NC5CC5)cccc4s3)n2)CC1`, for which the cell viability is 0.958. Turning to `Cc1nn2c([nH]c(=O)c3cccnc32)c1C#N`, the cell viability was 1.02. The value for `O=C(NOCCO)c1cc(CN2OCCCC2=O)c(F)c(F)c1Nc1ccc(I)cc1F` was 0.84. Take `CC(C)n1nc(-c2cc3cc(O)ccc3[nH]2)c2c(N)ncnc21` [Torkinib]: the cell viability was found to be 0.733. `CC(C)Oc1ccc(-c2nn([C@@H](C)c3oc4ccc(F)cc4c(=O)c3-c3cccc(F)c3)c3ncnc(N)c23)cc1F`: the cell viability worked out at 0.937. The value for `CC(C)n1nc(-c2ccc3oc(N)nc3c2)c2c(N)ncnc21` was 0.37; that for `Nc1ccc(-c2cnc(N)c(-c3ccc(Cl)cc3)c2)cn1` was 1.07. The value for `Oc1cc(-c2nc(-c3ccccc3)[nH]c2-c2ccncc2)ccc1Cl` was 1.22. The molecule `CC(C)CN(CC(=O)N1CCN(CC(OCc2ccc3ccccc3c2)c2ccc(Cl)cc2Cl)CC1)CC(C)C` (stereo not given) yielded a cell viability of 1.12. The value for `CC(=O)O[C@H]1CC(=O)OC(C)(C)[C@@H]2CC(=O)[C@]3(C)[C@H](CC[C@@]4(C)[C@@H](c5ccoc5)OC(=O)[C@H]5O[C@]543)[C@@]12C` [Nomilin] was 1.15. Take `CC(=O)O[C@@H]1C[C@H](O)[C@@]23CO[C@@H](O)[C@]1(C)[C@@H]2C[C@@H](O)[C@]1(C)[C@@H]3C(=O)[C@H](OC(C)=O)[C@@]2(C)[C@H](c3ccoc3)C[C@H]3O[C@]321` [Toosendanin]: the cell viability turned out to be 0.408. `C[C@H](O)[C@@H](O)[C@@H](O)[C@H](O)C=O` [L-(-)-Fucose] gave a cell viability of 1.09.

Take `O=C(O)c1ccc(S(=O)(=O)N(Cc2ccc(OC(F)(F)F)cc2)c2ncc(C(F)(F)F)cc2Cl)cc1`: the cell viability was 0.969.

The molecule `O=C(Nc1ccc2[nH]nc(-c3ccncc3)c2c1)[C@@H]1CCN(CC(=O)N2CCN(c3ccc(-c4ncccn4)cc3)CC2)C1` gave a cell viability of 0.831. Molecule `COc1ccccc1C(=O)Nc1cc2c(cc1N1CCCCC1)n(C)c(=O)n2C` registered a cell viability of 0.977.

`CC(=O)O[C@H](CC=C(C)C)C1=CC(=O)c2c(O)ccc(O)c2C1=O` [Acetyl shikonin]: the cell viability stood at 1.05. `Cc1nc(Nc2ccc(F)cc2)nc(N2CCc3ccccc3C2C)c1C` (stereo not given) [Revaprazan hydrochloride] registered a cell viability of 0.852. The value for `Cc1cc(C(=O)Nc2cccc(C(=O)Nc3cccc(C(F)(F)F)c3)c2)on1` was 1.1; that for `Cc1cc(Nc2ncc3c(n2)N(C)C(=O)N(c2cc(NC(=O)c4cccc(C(F)(F)F)c4)ccc2C)C3)n(C)n1` [Pluripotin] was 0.301; that for `Cc1ccc(C(=O)Nc2cccc(C(F)(F)F)c2)cc1Nc1nc(-c2cccnc2)nc2c1cnn2C` was 0.974.

Take `COc1cc2nccc(Oc3ccc(NC(=O)c4cn(C(C)C)c(=O)n(-c5ccc(F)cc5)c4=O)cc3F)c2cc1OC`: the cell viability was 0.893.

`Cc1c(CN2CCN(S(C)(=O)=O)CC2)sc2c(N3CCOCC3)nc(-c3cnc(N)nc3)nc12`: the cell viability was found to be 0.514. The value for `COC1(c2sc3c(N4CCOCC4)nc(-c4cnc(N)nc4)nc3c2C)COC1` was 0.496; that for `Cc1c(CN2CCN(C(=O)[C@H](C)O)CC2)sc2c(N3CCOCC3)nc(-c3cnc(N)nc3)nc12` [Apitolisib] was 0.434. The value for `CONC(=O)c1ccccc1Nc1cc(Nc2cc(C)nn2C(C)C)ncc1Cl` was 0.889; that for `Nc1ccc(-c2ccc3ncc4ccc(=O)n(-c5cccc(C(F)(F)F)c5)c4c3c2)cn1` [Torin 2] was 0.414. The molecule `CCC(=O)N1CCN(c2ccc(-n3c(=O)ccc4cnc5ccc(-c6cnc7ccccc7c6)cc5c43)cc2C(F)(F)F)CC1` [Torin 1] displayed a cell viability of 0.437. As to `CC(C)n1c(=O)n(C)c2cnc3cc(F)c(-c4ccc(OCCCN5CCCCC5)nc4)cc3c21`, the cell viability was 0.883. Turning to `CCC(=O)N1CC[C@H](Nc2ncnc3c2CN(c2cnc(OC)c(C(F)(F)F)c2)CC3)C1` [Leniolisib], the cell viability came to 0.904. In the case of `COc1ccc(-c2ccc3ncc4c(c3c2)n(-c2ccc(N3CCNCC3)c(C(F)(F)F)c2)c(=O)n4C)cn1`, the cell viability was 0.373.

The molecule `CN(C)CCCOc1ccc(-c2ccc3ncc4c(c3c2)n(C2CCOCC2)c(=O)n4C)cn1` had a cell viability of 0.878. With `Cn1cc(C2=C(c3cccc(N)c3)C(=O)NC2=O)c2ccccc21`, the cell viability amounted to 0.932. Turning to `Cc1nc2cccc(N)c2c(=O)n1C1CCC(=O)NC1=O` (stereo not given) [Avadomide], the cell viability amounted to 0.982. On to `O=C([O-])CN(CCN(CC(=O)[O-])CC(=O)O)CC(=O)[O-].[Na+].[Na+].[Na+]` [Edetate Trisodium], for which the cell viability worked out at 1.15. The value for `O=C(NO)c1cnc(NC2(c3ccccc3)CC2)nc1` was 1.01.

As for `C=CC(=O)Nc1cccc(Oc2nc(Nc3ccc(N4CCN(C)CC4)c(F)c3)nc3[nH]ccc23)c1` [Avitinib], the cell viability was determined as 0.747.
